Test results reported in PubChem BioAssay.
Activity calls are given as the source filed them.

Assays:
[1] = target: Albumin (Bos taurus) (UniProt P02769); assay: bovine serum albumin binders on microarray, profiling panel, artefact control for SMM control protein annotation, biochemical, small-molecule microarray, Alexa647 label, 635/667 nm fluorescence (AID 1118); details: BSA-A647 binding, fluorescence 635 nm, higher = more signal;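 further: score merges 667 nm emission intensity and signal-to-noise per printed compound spot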
[2] = small-molecule microarray binders of probe aXIP, primary screen, biochemical, NeuroSMM set, 635/667 nm fluorescence (AID 1119); details: higher = more signal, called active from +8 up or from −8 down;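 further: probe is the protein aXip251-270 applied at 1 µg/mL to compound-printed slides; binding of probe to printed compounds measured as 667 nm fluorescence plus signal to noise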
[3] = small-molecule binders of probe aNOTCH3, primary screen, biochemical, small-molecule microarray, 635/667 nm fluorescence (AID 1120); details: higher = more signal;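 further: probe is a biotin-tagged antibody raised against NOTCH3 rather than NOTCH3 protein; score merges spot fluorescence near 667 nm with spot signal to noise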
[4] = small-molecule binders of probe aNOTCH2, primary screen, biochemical, small-molecule microarray, 635/667 nm fluorescence (AID 1121); details: higher = more signal;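 further: score merges feature fluorescence read at 667 nm with its signal to noise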
[5] = target: Carbonic anhydrase 2 (Homo sapiens) (UniProt P00918); assay: CAII small-molecule binders, profiling panel, biochemical, small-molecule microarray, Alexa647-labelled CAII (AID 1122); details: CAII-A647 binding fluorescence, higher = more signal
[6] = COS7 lysate on small-molecule microarray, probe aHis, 635 nm (AID 1123); details: COS7 cell lysate, fluorescence, higher = more signal;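 further: z-score combines 667nm fluorescence intensity with signal-to-noise per printed compound spot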
[7] = compound binding in COS7 lysate, probe aLAP1, primary screen, cell lysate, small-molecule microarray (AID 1124); details: probe aLAP1, fluorescence, higher = more signal;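 further: lysate comes from COS7 cells expressing LAP1 and is applied at 0.3 µg/mL; score merges spot fluorescence near 667 nm with signal-to-noise over triplicate slides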
[8] = test system: Sam68 (KHDRBS1); assay: Sam68 small-molecule binders, primary screen, biochemical, small-molecule microarray, 635 nm fluorescence (AID 1125); details: small-molecule microarray binding, higher = more signal;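 further: score merges 667 nm channel intensity with signal to noise over triplicate slides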
[9] = test system: Chordin-like protein 2 (CHRDL2); assay: CHRDL2 small-molecule binders, primary screen, biochemical, small-molecule microarray, 635 nm fluorescence (AID 1126); details: small-molecule microarray binding, fluorescence 635 nm; higher = more signal;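 further: printed compound slides probed with Chrdl2 protein at 4 µg/mL for 1 h at 4 C; score merges 667 nm emission intensity with signal to noise over three replicate slides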
[10] = target: Concanavalin-A (Canavalia ensiformis) (UniProt P02866); assay: ConA small-molecule binders, primary screen, artefact control for SMM control protein annotation, biochemical, small-molecule microarray, Alexa647 label, 635 nm (AID 1127); details: ConA-A647 binding fluorescence, higher = more signal;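 further: z combines 667 nm emission intensity with signal-to-noise across three replicate slides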
[11] = anti-His antibody binders, primary screen, artefact control for SMM control protein annotation, biochemical, small-molecule microarray, 635 nm fluorescence (AID 1128); details: anti-His Alexa647 antibody binding, higher = more signal;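 further: score merges feature fluorescence with signal-to-noise for each printed compound spot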
[12] = test system: Human papillomavirus type 1a E7 protein (residues 1-88); assay: HPV1a E7 small-molecule binders, primary screen, biochemical, small-molecule microarray, residues 1-88, 635 nm (AID 1129); details: small-molecule microarray binding, fluorescence 635 nm; higher = more signal
[13] = target: Focal adhesion kinase 1 (Homo sapiens) (UniProt Q05397); assay: small-molecule microarray binders of FAK, primary screen, biochemical, 635/667 nm fluorescence, BSA, DTT (AID 1130); details: PTK2 binding, 635 nm fluorescence, higher = more signal;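 further: composite of spot emission at 667 nm and signal to noise over triplicate slides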
[14] = test system: Fibrinogen (Alexa647-labelled); assay: fibrinogen binders on compound microarrays, profiling panel, artefact control for SMM control-protein annotation, biochemical, small-molecule microarray, 635/667 nm fluorescence (AID 1131); details: fibrinogen-A647 binding fluorescence, higher = more signal;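 further: z-score merges 667 nm fluorescence with per-spot signal-to-noise over triplicate slides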
[15] = target: Follistatin (Homo sapiens) (UniProt P19883); assay: follistatin binders on small-molecule microarrays, primary screen, biochemical, small-molecule microarray, 635/667 nm fluorescence (AID 1132); details: FST binding, 635 nm fluorescence, higher = more signal
[16] = target: Fibroblast growth factor 2 (Homo sapiens) (UniProt P09038); assay: FGF2 binders on small-molecule microarrays, primary screen, biochemical, small-molecule microarray, 635/667 nm fluorescence (AID 1133); details: small-molecule microarray binding, FGF2, fluorescence 635/667; higher = more signal
[17] = mitochondrial membrane potential change in A549 cells, profiling panel, cell-based, JC-1 fluorescence, basal, 24 h, 100 nL (AID 1138); details: higher = more signal;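 further: A549 lung adenocarcinoma cells under basal conditions with no added stimulus; test concentration not given here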
[18] = test system: Lefty1; assay: Lefty1 binders on small-molecule microarrays, primary screen, biochemical, small-molecule microarray, 635/667 nm fluorescence (AID 1139); details: small-molecule microarray binding, fluorescence 635/667; higher = more signal
[19] = test system: wheat germ agglutinin (Triticum aestivum), Alexa647-labelled; assay: wheat germ agglutinin binders on compound microarrays, profiling panel, artefact control for SMM control-protein annotation, biochemical, small-molecule microarray, 635/667 nm fluorescence (AID 1140); details: WGA-A647 binding, 635 nm fluorescence, higher = more signal;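 further: score merges 667 nm feature emission with signal to noise over triplicate slides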
[20] = target: Luciferin 4-monooxygenase (Photinus pyralis) (UniProt P08659); assay: firefly luciferase enzyme inhibitors, primary screen, biochemical, luminescence, purified enzyme, 2006 set (AID 1141); details: SteadyGlo luminescence, 30 min, higher = more signal, called active from +8 up or from −8 down;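 further: cell-free assay with purified firefly luciferase at 100 ng per well in PBS; test concentration not given here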
Chain of Luciferin 4-monooxygenase (Photinus pyralis) (P08659 whole entry, looked up): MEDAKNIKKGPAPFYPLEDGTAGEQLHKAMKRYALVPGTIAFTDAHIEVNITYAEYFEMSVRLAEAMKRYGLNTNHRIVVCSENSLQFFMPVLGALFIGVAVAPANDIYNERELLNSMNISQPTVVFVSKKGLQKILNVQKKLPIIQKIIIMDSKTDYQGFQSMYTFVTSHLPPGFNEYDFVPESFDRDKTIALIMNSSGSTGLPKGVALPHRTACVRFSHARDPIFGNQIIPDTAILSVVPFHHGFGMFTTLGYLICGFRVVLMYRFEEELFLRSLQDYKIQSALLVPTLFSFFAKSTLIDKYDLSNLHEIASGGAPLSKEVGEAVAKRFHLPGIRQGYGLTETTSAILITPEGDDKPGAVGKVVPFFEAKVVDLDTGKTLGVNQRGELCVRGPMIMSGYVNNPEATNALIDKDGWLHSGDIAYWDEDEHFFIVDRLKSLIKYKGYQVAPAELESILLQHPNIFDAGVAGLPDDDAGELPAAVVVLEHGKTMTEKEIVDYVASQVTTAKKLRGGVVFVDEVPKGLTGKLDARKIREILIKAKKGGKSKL

Chain of Follistatin (Homo sapiens) (P19883 whole entry, looked up): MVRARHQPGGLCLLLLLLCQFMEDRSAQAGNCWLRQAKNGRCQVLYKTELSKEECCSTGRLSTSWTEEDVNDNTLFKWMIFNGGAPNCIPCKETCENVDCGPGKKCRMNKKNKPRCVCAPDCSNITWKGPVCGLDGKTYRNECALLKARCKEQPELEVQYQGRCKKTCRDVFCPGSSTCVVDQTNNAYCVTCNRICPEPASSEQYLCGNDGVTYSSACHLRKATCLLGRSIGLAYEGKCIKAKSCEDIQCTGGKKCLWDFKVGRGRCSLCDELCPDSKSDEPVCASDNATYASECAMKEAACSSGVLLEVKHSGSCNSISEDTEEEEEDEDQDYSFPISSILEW
Chain of Concanavalin-A (Canavalia ensiformis) (P02866 whole entry, looked up): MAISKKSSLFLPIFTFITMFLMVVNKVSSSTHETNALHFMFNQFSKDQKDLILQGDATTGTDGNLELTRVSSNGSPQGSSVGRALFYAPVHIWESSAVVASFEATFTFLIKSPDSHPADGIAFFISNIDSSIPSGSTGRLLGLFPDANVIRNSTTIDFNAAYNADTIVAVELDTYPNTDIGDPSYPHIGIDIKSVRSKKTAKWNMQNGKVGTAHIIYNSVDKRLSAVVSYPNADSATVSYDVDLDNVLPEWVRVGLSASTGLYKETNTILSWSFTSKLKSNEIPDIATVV
Chain of Focal adhesion kinase 1 (Homo sapiens) (Q05397 whole entry, looked up): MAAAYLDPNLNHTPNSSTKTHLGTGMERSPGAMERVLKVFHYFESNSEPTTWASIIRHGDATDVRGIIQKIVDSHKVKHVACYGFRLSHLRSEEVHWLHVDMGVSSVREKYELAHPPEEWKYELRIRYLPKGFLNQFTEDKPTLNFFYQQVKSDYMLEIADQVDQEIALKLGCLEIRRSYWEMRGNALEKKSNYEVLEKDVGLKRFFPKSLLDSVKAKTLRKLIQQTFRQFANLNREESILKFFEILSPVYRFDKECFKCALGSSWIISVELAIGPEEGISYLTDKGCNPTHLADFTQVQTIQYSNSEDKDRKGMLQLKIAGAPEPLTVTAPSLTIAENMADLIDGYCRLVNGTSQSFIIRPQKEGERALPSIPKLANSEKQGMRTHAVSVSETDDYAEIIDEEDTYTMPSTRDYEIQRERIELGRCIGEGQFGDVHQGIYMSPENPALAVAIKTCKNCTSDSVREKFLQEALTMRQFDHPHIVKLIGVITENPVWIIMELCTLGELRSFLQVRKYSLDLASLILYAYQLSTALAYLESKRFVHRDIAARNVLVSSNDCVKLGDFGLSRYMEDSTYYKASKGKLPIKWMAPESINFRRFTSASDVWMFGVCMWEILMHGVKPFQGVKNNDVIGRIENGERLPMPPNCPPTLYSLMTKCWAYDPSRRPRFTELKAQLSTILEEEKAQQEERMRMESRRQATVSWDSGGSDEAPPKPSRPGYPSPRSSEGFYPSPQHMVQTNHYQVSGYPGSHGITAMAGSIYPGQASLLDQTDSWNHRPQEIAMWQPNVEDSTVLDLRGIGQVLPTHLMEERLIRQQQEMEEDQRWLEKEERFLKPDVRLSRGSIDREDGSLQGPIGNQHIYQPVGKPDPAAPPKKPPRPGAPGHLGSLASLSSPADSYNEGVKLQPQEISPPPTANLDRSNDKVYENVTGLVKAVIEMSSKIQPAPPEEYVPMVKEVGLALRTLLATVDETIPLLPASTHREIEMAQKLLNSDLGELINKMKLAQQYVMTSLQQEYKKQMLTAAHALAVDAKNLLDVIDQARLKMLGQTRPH
Chain of Albumin (Bos taurus) (P02769 whole entry, looked up): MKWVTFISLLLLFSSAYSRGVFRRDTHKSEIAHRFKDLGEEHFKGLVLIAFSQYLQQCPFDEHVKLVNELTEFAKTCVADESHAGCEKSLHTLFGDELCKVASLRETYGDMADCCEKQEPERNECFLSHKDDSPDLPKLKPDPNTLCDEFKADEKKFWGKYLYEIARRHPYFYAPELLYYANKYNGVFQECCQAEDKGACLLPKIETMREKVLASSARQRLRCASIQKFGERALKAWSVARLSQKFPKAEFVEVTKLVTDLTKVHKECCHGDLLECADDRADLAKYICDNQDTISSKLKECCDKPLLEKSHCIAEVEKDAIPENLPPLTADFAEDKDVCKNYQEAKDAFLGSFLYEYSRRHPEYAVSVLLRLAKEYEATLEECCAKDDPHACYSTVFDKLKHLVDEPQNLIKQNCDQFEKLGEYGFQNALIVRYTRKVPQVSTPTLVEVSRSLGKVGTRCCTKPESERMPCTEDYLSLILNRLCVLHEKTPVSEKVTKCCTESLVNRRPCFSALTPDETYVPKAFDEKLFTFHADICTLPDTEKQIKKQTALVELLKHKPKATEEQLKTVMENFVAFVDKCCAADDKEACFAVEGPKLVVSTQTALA
Chain of Fibroblast growth factor 2 (Homo sapiens) (P09038 whole entry, looked up): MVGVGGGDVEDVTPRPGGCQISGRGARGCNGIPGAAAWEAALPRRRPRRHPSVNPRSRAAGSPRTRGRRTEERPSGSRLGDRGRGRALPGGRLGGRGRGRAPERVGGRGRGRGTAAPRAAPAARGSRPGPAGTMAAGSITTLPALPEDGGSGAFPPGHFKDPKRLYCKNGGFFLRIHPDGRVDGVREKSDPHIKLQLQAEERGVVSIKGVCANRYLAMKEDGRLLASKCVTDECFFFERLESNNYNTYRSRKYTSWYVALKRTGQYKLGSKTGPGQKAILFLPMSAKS

SMILES | composite z-score [1] | composite Z-score [2] | composite z-score [3] | composite z-score [4] | composite z-score [5] | composite z-score [6] | composite z-score [7] | composite z-score [8] | composite z-score [9] | composite z-score [10] | composite z-score [11] | composite z-score [12] | composite z-score [13] | composite z-score [14] | composite z-score [15] | composite z-score [16] | z-score [17] | composite z-score [18] | composite z-score [19] | z-score [20]
Cc1ccc(S[C@]2(C(=O)NCCN3CCOCC3)CC(=O)N(Cc3cc(C(F)(F)F)cc(C(F)(F)F)c3)[C@@H]2c2ccc(CO)cc2)cc1 | 0.0152 | -0.654 (inactive) | -0.304 | -0.0846 | 0.78 | 0.244 | 0.248 | -0.142 | -1.01 | -0.664 | -1.03 | 0.624 | 0.151 | -0.899 | -1.09 | -1.21 | 1.59 | -1.1 | -1.54 | -0.682 (inactive)
CC(C)C[C@@H]1NC(=O)[C@H]2C[C@@H](C(=O)NCCCC[N+](C)(C)C)[C@@H](c3cccc(OCCO)c3)N2C1=O | 0.252 | 0.331 (inactive) | 0.217 | -0.19 | 0.475 | 1.89 | 0.987 | 0.848 | 0.938 | 0.476 | 3.29 | -0.146 | -0.153 | -0.236 | 1.25 | 1.61 | 1.31 | 1.39 | -0.102 | -1.97 (inactive)
COc1ccc(C#Cc2ccc3c(c2)[C@]2(C(=O)N3)[C@H](c3ccc(O)cc3)N3[C@H](c4ccccc4)[C@H](c4ccccc4)OC(=O)[C@H]3[C@@H]2C(=O)N2CCN(c3ncccn3)CC2)cc1 | 0.888 | 4.41 (inactive) | 0.116 | 0.0557 | 0.462 | 0.868 | 0.97 | 1.31 | -0.176 | 1.08 | 1.2 | 0.885 | 1.71 | 0.763 | 0.722 | 0.143 | -0.308 | -0.151 | 0.929 | -1.27 (inactive)
COc1ccc(C(=O)Nc2cccc(CN3C(=O)[C@@]4(O[C@@H](CCO)[C@H]([Si](C)(C)c5ccc(OC)cc5)[C@H]4C)c4ccccc43)c2)cc1 | 0.558 | -0.0927 (inactive) | -0.0343 | -0.14 | 0.211 | 0.421 | 0.0002 | 1.18 | -0.143 | 1.01 | 0.338 | 1.07 | -0.177 | 0.795 | 1 | -0.169 | -1.29 | 0.143 | 0.327 | -1.96 (inactive)
